Screening results deposited in PubChem by Broad Institute.
IDE exosite inh: displaces the probe from the exo-site of human IDE; AID 1259349; purified IDE, FL-6b probe fluorescence polarization; active compounds read low; z-score at 20 µM; 6.3% of 17,000 active;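 active = z-score of -3 or lower, meaning strong loss of probe binding signal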;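 note: His-tagged human IDE residues 42-1019 made in E. coli with 30 nM FL-6b probe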
Target sequence (P14735 42-1019 limits assumed): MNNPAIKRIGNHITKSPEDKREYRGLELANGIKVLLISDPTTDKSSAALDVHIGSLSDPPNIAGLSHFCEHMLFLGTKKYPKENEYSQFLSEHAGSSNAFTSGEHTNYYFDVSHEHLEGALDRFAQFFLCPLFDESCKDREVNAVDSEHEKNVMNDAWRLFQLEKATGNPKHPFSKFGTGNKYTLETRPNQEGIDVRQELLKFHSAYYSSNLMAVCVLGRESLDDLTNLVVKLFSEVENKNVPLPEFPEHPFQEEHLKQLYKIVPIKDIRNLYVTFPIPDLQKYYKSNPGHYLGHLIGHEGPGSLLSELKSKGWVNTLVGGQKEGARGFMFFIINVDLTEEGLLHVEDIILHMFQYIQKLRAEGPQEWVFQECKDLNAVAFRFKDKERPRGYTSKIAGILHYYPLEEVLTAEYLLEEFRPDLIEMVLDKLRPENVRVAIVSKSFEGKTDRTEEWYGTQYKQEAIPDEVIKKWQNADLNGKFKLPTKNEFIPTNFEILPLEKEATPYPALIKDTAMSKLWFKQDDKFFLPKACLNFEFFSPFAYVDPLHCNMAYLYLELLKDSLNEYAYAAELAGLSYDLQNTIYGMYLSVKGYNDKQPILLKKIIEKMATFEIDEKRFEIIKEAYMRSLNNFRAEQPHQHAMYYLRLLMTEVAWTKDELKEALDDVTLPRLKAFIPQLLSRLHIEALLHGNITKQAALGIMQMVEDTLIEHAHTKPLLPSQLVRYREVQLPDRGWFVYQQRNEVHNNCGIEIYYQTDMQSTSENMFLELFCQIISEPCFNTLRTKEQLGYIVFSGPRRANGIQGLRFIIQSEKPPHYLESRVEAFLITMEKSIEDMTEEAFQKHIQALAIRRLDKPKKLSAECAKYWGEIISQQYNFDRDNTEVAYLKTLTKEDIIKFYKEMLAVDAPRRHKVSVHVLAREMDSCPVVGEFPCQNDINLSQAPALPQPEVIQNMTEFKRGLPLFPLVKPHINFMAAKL
Numbers without * were called inactive. This excerpt belongs to a sample that is enriched for hits.

SMILES	IDE exosite inh
CCS(=O)(=O)N1CC(=O)N2[C@H](CO)[C@@H](c3ccc(C#CCC(C)C)cc3)[C@H]2C1	1.8
O=C(c1cccc(F)c1)N1CCCCN2[C@@H](CO)[C@H](c3ccc(-c4ccncc4)cc3)[C@@H]2C1	1.1
CCCNC(=O)C[C@@H]1CC[C@@H]2[C@H](COC[C@H](O)CN2C(=O)c2ccc(F)cc2)O1	0.97
CCCNC(=O)N1C[C@@H]2N[C@H](C1)C2c1ccc(-c2cccnc2)cc1 (some centres not stated)	1.8
C/C=C/c1ccc([C@H]2[C@H]3CN(S(=O)(=O)c4cccc(F)c4)CC(=O)N3[C@H]2CO)cc1	-2.1
O=C(NC[C@H]1[C@@H](c2ccccc2)[C@@H](CO)N1CC1CCCC1)C1CC1	2.2
O=C(C[C@H]1CC[C@H](NC(=O)CN2CCOCC2)[C@@H](CO)O1)NC1CCC1	-0.96
CS(=O)(=O)Nc1ccc2c(c1)[C@H]1C[C@H](CC(=O)NCCc3ccccc3)O[C@@H](CO)[C@H]1O2	-2
N#C[C@H]1[C@@H](c2ccccc2-c2ccccc2F)[C@H](CO)N1C(=O)c1ccccn1	0.89
CCC(=O)N(C)C[C@@H]1[C@@H](c2ccc(-c3cccnc3)cc2)[C@H](CO)N1C(C)=O	0.085
O=C(c1cccnc1)N1CC(=O)N2[C@H](C1)[C@H](c1ccc(/C=C/c3ccccc3)cc1)[C@@H]2CO	-4.5*
C[C@H](CO)N1C[C@H](C)[C@H](CN(C)Cc2ccc(C(=O)Nc3ccccc3N)cc2)OCc2cnnn2CCCC1=O	0.7
COCC#Cc1ccc([C@@H]2[C@@H](CO)N3CCCCN(Cc4cncnc4)C[C@H]23)cc1	2.5
Cc1ccccc1S(=O)(=O)N1CC(=O)N2[C@H](CO)[C@H](c3ccc(C#CCN(C)C)cc3)[C@@H]2C1	1.6
O=C(Nc1ccccc1)N1CC(=O)N2[C@H](C1)[C@@H](c1ccc(C#Cc3cccnc3)cc1)[C@@H]2CO	1.7
O=C(NC1CCCC1)N1CC(=O)N2[C@H](CO)[C@@H](c3ccc(-c4cccnc4)cc3)[C@H]2C1	-1.8
O=C(Nc1ccccc1F)N1CC(=O)N2[C@H](C1)[C@@H](c1ccc(C#Cc3ccccc3)cc1)[C@@H]2CO	-2.8
CCCNC(=O)N1CC(=O)N2[C@H](C1)[C@@H](c1ccc(-c3cccc(C)c3)cc1)[C@@H]2CO	-15*
OC[C@H]1[C@@H](c2ccc(-c3cccnc3)cc2)[C@@H]2CN(CC3CC3)CCCCN12	-1.3
Cc1cccc(-c2ccc([C@H]3[C@H](CO)N4C(=O)CN(C(=O)CN5CCOCC5)C[C@@H]34)cc2)c1	-6.3*
CCCN1C[C@H](C)[C@H](OC)CN(C)C(=O)c2cc(NS(=O)(=O)c3ccccc3)ccc2OC[C@H]1C	0.62
CCCC(=O)Nc1ccc2c(c1)OC[C@H](C)N(C(=O)c1cccnc1)C[C@H](C)[C@@H](OC)CN(C)C2=O	0.27
O=C(Nc1cc(F)ccc1F)N[C@H]1CC[C@@H](CCn2cc(C3CCCCC3)nn2)O[C@H]1CO	0.036
CCCC#Cc1ccc([C@H]2[C@H]3CN(C(=O)Nc4ccccc4F)CC(=O)N3[C@H]2CO)cc1	-0.058
O=S(=O)(c1cccs1)N1CCCCN2[C@H](C1)[C@H](c1ccc(C3=CCCC3)cc1)[C@@H]2CO	0.98
SMILES	IDE exosite inh
COc1ccccc1C#Cc1ccc([C@@H]2[C@@H](C#N)N(C(=O)C3CCC3)[C@H]2CO)cc1	-4.8*
COCC(=O)N1CCCCN2[C@H](CO)[C@H](c3ccc(-c4cccc(C)c4)cc3)[C@H]2C1	-4.7*
O=C(c1ccccc1F)N1CC(=O)N2[C@H](C1)[C@H](c1ccc(C#Cc3ccccc3)cc1)[C@@H]2CO	-3.4*
CN1C(=O)c2cc(NC(=O)Nc3ccc(Cl)cc3)ccc2OC[C@@H]2O[C@H](CC(=O)NCCN3CCCCC3)CC[C@H]21	-0.35
COc1ccc(NC(=O)Nc2cccc3c2O[C@@H](CN(C)Cc2ccc(C(=O)O)cc2)[C@@H](C)CN([C@@H](C)CO)C3=O)cc1	-0.81
O=C(C[C@@H]1CC[C@@H]2[C@H](COC[C@@H](O)CN2C(=O)c2ccccc2F)O1)NCc1ccc(Cl)c(Cl)c1	-0.27
C[C@@H]1CN([C@@H](C)CO)C(=O)c2c(c3ccccc3n2C)-c2ccccc2CO[C@@H]1CN(C)C(=O)NC1CCCCC1	-0.51
O=S(=O)(c1cccs1)N1CCCCN2[C@H](CO)[C@H](c3ccc(Br)cc3)[C@H]2C1	2.6
O=C(Nc1cc(F)ccc1F)N1CC(=O)N2[C@H](CO)[C@@H](c3ccc(-c4cccnc4)cc3)[C@H]2C1	1.9
C[C@@H]1CN([C@H](C)CO)C(=O)CCCn2cc(nn2)CO[C@@H]1CN(C)C(=O)CCC(F)(F)F	0.099
CC(C)NC(=O)N1CC(=O)N2[C@H](CO)[C@@H](c3ccc(/C=C/c4ccccc4)cc3)[C@H]2C1	-6.9*
CCC(=O)N1CC(=O)N2[C@H](CO)[C@H](c3ccc(-c4ccccc4F)cc3)[C@H]2C1	-7.4*
O=C(C1CC1)N1CC(=O)N2[C@H](CO)[C@@H](c3ccc(-c4cccnc4)cc3)[C@H]2C1	-1.2
O=C(C1CCCCC1)N1CC(=O)N2[C@H](C1)[C@@H](c1ccc(-c3cccnc3)cc1)[C@@H]2CO	-0.83
